Experimental data taken from PubChem BioAssay (NCATS).
Records with an inconclusive call do not appear. Activity calls are given as the source filed them. Unless noted, calls come from the whole dose curve; as a rule, active = well fitted curve in the direction sought with a large enough effect; inconclusive = small, poorly fitted or top-dose-only effect, or another doubt; inactive = no such curve, though single readings can be large; an effect the other way counts as inactive or inconclusive.

Columns and labels:
[1] = molecular target: Aldehyde dehydrogenase, mitochondrial (Homo sapiens) (UniProt P05091); assay: qHTS for Inhibitors of the Aldehyde Dehydrogenase Family (ALDH2) Confirmatory screens (AID 2061303; active = well fitted inhibition curve with a large enough effect; title and protocol of this record describe different tests; note: nearly all actives have a fitted effect of over 45% in size; note: potency is the fitted concentration of half-maximal effect)
[2] = qHTS for Inhibitors of the Aldehyde Dehydrogenase Family (ALDH1A2, ALDH1A3, ALDH2, ALDH3A1) (AID 2061307); note: nearly all actives have a fitted effect of over 50% in size; for Potency: test system not described further here; potency is the fitted concentration of half-maximal effect
[3] = molecular target: Aldehyde dehydrogenase, mitochondrial (Homo sapiens) (UniProt P05091); assay: qHTS for Inhibitors of the Aldehyde Dehydrogenase Family (ALDH2) Primary screen (AID 2061308); note: nearly all actives have a fitted effect of over 55% in size; note: potency is the fitted concentration of half-maximal effect
[4] = BET inhibitor-based combinations targeting novel dependencies in MECOM-rearranged (r) AML: OCI-AML3 cell line (AID 2202232); conditions: Potency: OCI-AML3 viability; note: potency is the fitted concentration of half-maximal effect; nearly all actives have a fitted effect of over 35% in size
Method in brief: (§1)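 AML cell lines seeded at 500 cells/well, treated with 11-point dose curves for 48 h. Viability by CellTiter-Glo luminescence, normalised to DMSO and empty wells; activity expressed as AUC and per-cell-line Z-transformed AUC.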

[5] = BET inhibitor-based combinations targeting novel dependencies in MECOM-rearranged (r) AML: MV-4-11 cell line (AID 2202233); note: potency is the fitted concentration of half-maximal effect; nearly all actives have a fitted effect of over 45% in size
Method in brief: (§2)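 Cells at 500/well were exposed for 48 hr to MIPE v5.0 drugs as 11-point dose curves. Viability was read by CellTiter-Glo luminescence and normalized to DMSO and empty-well controls. Activity was expressed as AUC and per-cell-line Z-AUC.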

[6] = BET inhibitor-based combinations targeting novel dependencies in MECOM-rearranged (r) AML: HNT-34 cell line (AID 2202234); note: potency is the fitted concentration of half-maximal effect; nearly all actives have a fitted effect of over 35% in size
Method in brief: as §2

[7] = BET inhibitor-based combinations targeting novel dependencies in MECOM-rearranged (r) AML: UCSD-AML1 cell line (AID 2202235); note: potency is the fitted concentration of half-maximal effect; nearly all actives have a fitted effect of over 40% in size
Method in brief: as §2

[8] = BET inhibitor-based combinations targeting novel dependencies in MECOM-rearranged (r) AML: AML-191 cell line (AID 2202236; note: potency is the fitted concentration of half-maximal effect; nearly all actives have a fitted effect of over 35% in size)
Method in brief: as §1

[9] = BET inhibitor-based combinations targeting novel dependencies in MECOM-rearranged (r) AML: AML-194 cell line (AID 2202237; note: potency is the fitted concentration of half-maximal effect; nearly all actives have a fitted effect of over 40% in size)
Method in brief: as §1

[10] = molecular target: Retinaldehyde dehydrogenase 3 (Homo sapiens) (UniProt P47895); assay: qHTS for Inhibitors of the Aldehyde Dehydrogenase Family (ALDH1A3) Confirmatory screens (AID 2061311); note: potency is the fitted concentration of half-maximal effect; nearly all actives have a fitted effect of over 60% in size
[11] = molecular target: Retinal dehydrogenase 2 (Homo sapiens) (UniProt O94788); assay: qHTS for Inhibitors of the Aldehyde Dehydrogenase Family (ALDH1A2) Confirmation screens (AID 2061314); note: potency is the fitted concentration of half-maximal effect; nearly all actives have a fitted effect of over 65% in size
[12] = molecular target: Retinaldehyde dehydrogenase 3 (Homo sapiens) (UniProt P47895); assay: qHTS for Inhibitors of the Aldehyde Dehydrogenase Family (ALDH1A3) Primary screen (AID 2061315)
[13] = molecular target: Aldehyde dehydrogenase 1A1 (Homo sapiens) (UniProt P00352); assay: qHTS for Inhibitors of the Aldehyde Dehydrogenase Family (ALDH1A1) Confirmatory screens (AID 2061316); note: nearly all actives have a fitted effect of over 65% in size; note: potency is the fitted concentration of half-maximal effect

Measured: Potency

COc1cc(Nc2ncc(F)c(Nc3ccc4c(n3)NC(=O)C(C)(C)O4)n2)cc(OC)c1OC
inactive: [1] | [2] | [3]
active: [4] 9.34 µM | [5] 0.148 µM | [6] 1.18 µM | [7] 1.48 µM | [8] 5.9 µM | [9] 7.42 µM

Clc1cccc(-c2ccc(C3Nc4cccc5cccc(c45)N3)o2)c1
active: [1] 5.04 µM | [2] 10.1 µM | [10] 1.59 µM | [11] 11.3 µM

CC(C)(C)OC(=O)N1CCN(c2ccc(NCc3coc(-c4ccc(C#N)cc4)c3)cc2)CC1
active: [1] 0.798 µM | [3] 2 µM | [13] 3.57 µM
inactive: [2] | [12]

N[C@@H](CC(=O)O)C(=O)Nc1ccc(Cl)cc1C(=O)c1ccc[nH]1
inactive: [1] | [2] | [3] | [12] | [13]

Cc1cc2c(s1)c1cnn(Cc3ccc(-n4cncn4)cc3)c(=O)c1n2C
inactive: [3] | [12]
active: [1] 25.1 µM | [2] 14.1 µM | [13] 11.3 µM

FC(F)(F)c1cnc(N2CCN(C(=S)Nc3cc(Cl)ccn3)CC2)c(Cl)c1
active: [1] 7.12 µM | [2] 5.65 µM | [3] 12.6 µM | [13] 2.52 µM
inactive: [12]

COc1ccccc1-c1no[n+]([O-])c1C#N
inactive: [1] | [3] | [12] | [13]
active: [2] 3.18 µM

COc1ccc(C2Nc3ccccc3C(=O)N2Cc2ccccc2)cc1COc1cccc(Cl)c1 (stereo not drawn)
inactive: [3] | [12] | [13]
active: [1] 5.01 µM | [2] 5.65 µM
